Test results reported in PubChem BioAssay AID1159580 (chemical genetic matrix, 2015).
About 2,000 (36%) of roughly 5,500 compounds were called active. Inconclusive results (about 18%) are left out. No stated cut-off is given here; in the data, active means normalized growth mostly below about 0.91 (no sharp cut-off); inconclusive means no clear call, values can overlap the other calls; inactive means mostly above about 0.92. The list shows a part of the results.

Assay: chemical genetic growth profiling, strain panel (AID 1159580);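 further: tested at 20 µM; growth read once vehicle control cultures reached saturation at 30 °C; 1 = growth at the plate median or of vehicle wells; lower values mean less growth of the strain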
Details: growth OD

Measured: normalized growth

CN1CC(CO)=C[C@@H]2c3cccc4[nH]cc(c34)C[C@H]21
inactive: S. cerevisiae deletion strains, locus YAL013W, strain DEP1, hits give low values 0.994 | S. cerevisiae deletion strains, locus YBR021W, strain FUR4, hits give low values 1.02 | S. cerevisiae deletion strains, locus YBR229C, strain ROT2, hits give low values 0.967 | S. cerevisiae deletion strains, locus YCL029C, strain bik1, hits give low values 1.01 | S. cerevisiae deletion strains, locus YDL035C, strain GPR1, hits give low values 0.99 | S. cerevisiae deletion strains, locus YDL074C, strain BRE1, hits give low values 0.957 | S. cerevisiae deletion strains, locus YDL101C, strain DUN1, hits give low values 0.97 | S. cerevisiae deletion strains, locus YDL134C, strain PPH21, hits give low values 0.998 | S. cerevisiae deletion strains, locus YDL185W, strain tfp1, hits give low values 0.982 | S. cerevisiae deletion strains, locus YDL192W, strain arf1, hits give low values 1.01 | S. cerevisiae deletion strains, locus YDR101C, strain arx1, hits give low values 1.01 | S. cerevisiae deletion strains, locus YDR150W, strain NUM1, hits give low values 0.991 | S. cerevisiae deletion strains, locus YDR162C, strain NBP2, hits give low values 0.964 | S. cerevisiae deletion strains, locus YDR318W, strain mcm21, hits give low values 1.02 | S. cerevisiae deletion strains, locus YDR388W, hits give low values 1.01 | S. cerevisiae deletion strains, locus YDR502C, strain sam2, hits give low values 0.993 | S. cerevisiae deletion strains, locus YEL061C, strain CIN8, hits give low values 0.995 | S. cerevisiae deletion strains, locus YER110C, hits give low values 1.01 | S. cerevisiae deletion strains, locus YER155C, strain BEM2, hits give low values 1.01 | S. cerevisiae deletion strains, locus YER167W, strain BCK2, hits give low values 1.01 | S. cerevisiae deletion strains, locus YGL078C, strain dbp3, hits give low values 0.997 | S. cerevisiae deletion strains, locus YGL086W, strain mad1, hits give low values 1.01 | S. cerevisiae deletion strains, locus YGL248W, strain PDE1, hits give low values 0.988 | S. cerevisiae deletion strains, locus YGR078C, strain PAC10, hits give low values 0.977 | S. cerevisiae deletion strains, locus YGR135W, strain pre9, hits give low values 0.985 | S. cerevisiae deletion strains, locus YGR229C, strain SMI1, hits give low values 0.992 | S. cerevisiae deletion strains, locus YGR252W, strain gcn5, hits give low values 1.05 | S. cerevisiae deletion strains, locus YHR030C, strain SLT2, hits give low values 1.01 | S. cerevisiae deletion strains, locus YHR079C, strain IRE1 (second series), hits give low values 1.01 | S. cerevisiae deletion strains, locus YHR094C, strain hxt1, hits give low values 1.01 | S. cerevisiae deletion strains, locus YHR129C, strain ARP1, hits give low values 1.01 | S. cerevisiae deletion strains, locus YHR200W, strain rpn10, hits give low values 1.01 | S. cerevisiae deletion strains, locus YIL066C, strain RNR3, hits give low values 0.983 | S. cerevisiae deletion strains, locus YIL073C, strain SPO22, hits give low values 1.05 | S. cerevisiae deletion strains, locus YIL125W, strain kgd1, hits give low values 0.996 | S. cerevisiae deletion strains, locus YIR030C, strain dcg1, hits give low values 1 | S. cerevisiae deletion strains, locus YJL095W, strain BCK1, hits give low values 0.995 | S. cerevisiae deletion strains, locus YJL134W, strain LCB3, hits give low values 0.989 | S. cerevisiae deletion strains, locus YJL168C, strain set2, hits give low values 0.998 | S. cerevisiae deletion strains, locus YJL187C, strain SWE1 (second series), hits give low values 0.975 | S. cerevisiae deletion strains, locus YJR043C, strain POL32, hits give low values 1.03 | S. cerevisiae deletion strains, locus YJR075W, strain HOC1, hits give low values 0.945 | S. cerevisiae deletion strains, locus YKL009W, strain mrt4, hits give low values 1.01 | S. cerevisiae deletion strains, locus YKL068W, hits give low values 0.999 | S. cerevisiae deletion strains, locus YKL085W, strain MDH1 (second series), hits give low values 1.02 | S. cerevisiae deletion strains, locus YKL085W, strain MDH1, hits give low values 1.02 | S. cerevisiae deletion strains, locus YKL190W, strain CNB1, hits give low values 0.994 | S. cerevisiae deletion strains, locus YKR001C, strain vps1, hits give low values 1.02 | S. cerevisiae deletion strains, locus YLR039C, strain RIC1, hits give low values 0.954 | S. cerevisiae deletion strains, locus YLR058C, strain SHM2, hits give low values 0.982 | S. cerevisiae deletion strains, locus YLR102C, strain apc9, hits give low values 1 | S. cerevisiae deletion strains, locus YLR262C, strain YPT6, hits give low values 0.957 | S. cerevisiae deletion strains, locus YLR268W, strain sec22, hits give low values 0.975 | S. cerevisiae deletion strains, locus YLR330W, strain CHS5, hits give low values 1 | S. cerevisiae deletion strains, locus YLR342W, strain FKS1 (second series), hits give low values 1.03 | S. cerevisiae deletion strains, locus YLR371W, strain rom2, hits give low values 1.01 | S. cerevisiae deletion strains, locus YLR418C, strain cdc73, hits give low values 0.966 | S. cerevisiae deletion strains, locus YML016C, strain PPZ1, hits give low values 1 | S. cerevisiae deletion strains, locus YML032C, strain rad52, hits give low values 1.01 | S. cerevisiae deletion strains, locus YML124C, strain tub3, hits give low values 1.01 | S. cerevisiae deletion strains, locus YMR078C, strain ctf18, hits give low values 1.01 | S. cerevisiae deletion strains, locus YMR223W, strain ubp8, hits give low values 1.02 | S. cerevisiae deletion strains, locus YMR263W, strain SAP30, hits give low values 0.955 | S. cerevisiae deletion strains, locus YMR307W, strain GAS1, hits give low values 1.06 | S. cerevisiae deletion strains, locus YNL067W, strain RPL9B, hits give low values 0.987 | S. cerevisiae deletion strains, locus YNL128W, strain TEP1, hits give low values 0.939 | S. cerevisiae deletion strains, locus YNL153C, strain GIM3, hits give low values 0.975 | S. cerevisiae deletion strains, locus YNL233W, strain BNI4, hits give low values 0.99 | S. cerevisiae deletion strains, locus YNL250W, strain rad50, hits give low values 0.988 | S. cerevisiae deletion strains, locus YNL271C, strain bni1, hits give low values 1.01 | S. cerevisiae deletion strains, locus YNL298W, strain CLA4, hits give low values 1.01 | S. cerevisiae deletion strains, locus YNL307C, strain MCK1, hits give low values 1.02 | S. cerevisiae deletion strains, locus YNL322C, strain KRE1, hits give low values 0.982 | S. cerevisiae deletion strains, locus YNR052C, strain pop2, hits give low values 1.01 | S. cerevisiae deletion strains, locus YOL006C, strain TOP1, hits give low values 0.983 | S. cerevisiae deletion strains, locus YOL012C, strain htz1 1.85 | S. cerevisiae deletion strains, locus YOL147C, strain pex11, hits give low values 1.01 | S. cerevisiae deletion strains, locus YOR061W, strain CKA2, hits give low values 0.963 | S. cerevisiae deletion strains, locus YOR069W, strain VPS5, hits give low values 1 | S. cerevisiae deletion strains, locus YOR136W, strain idh2, hits give low values 1.01 | S. cerevisiae deletion strains, locus YOR144C, strain elg1, hits give low values 1.01 | S. cerevisiae deletion strains, locus YOR184W, strain ser1, hits give low values 1.02 | S. cerevisiae deletion strains, locus YOR316C, strain cot1, hits give low values 1 | S. cerevisiae deletion strains, locus YPL055C, strain LGE1, hits give low values 0.938 | S. cerevisiae deletion strains, locus YPL241C, strain CIN2, hits give low values 0.997 | S. cerevisiae deletion strains, locus YPR119W, strain clb2, hits give low values 1.01 | S. cerevisiae deletion strains, locus YPR141C, strain kar3, hits give low values 0.998 | S. cerevisiae deletion strains, locus YPR163C, strain tif3, hits give low values 1.01 | S. cerevisiae deletion strains, locus YPR167C, strain met16, hits give low values 0.996 | S. cerevisiae deletion strains, strain wtn01, hits give low values 0.995 | S. cerevisiae strains, strain wild type, hits give low values 0.99
